In this experiment the target is Shiga toxin 2 (Escherichia coli O157:H7) (UniProt P09385+P09386). Kind of experiment: E. coli 0.157:H7 Shiga Toxin SOP - stx2 screening assay. Format: functional. More on the design: scale not given: direction of the effect not stated beside the values. Particulars: 30 µM.
Regarding `Cc1ccc(NC2CCN(C(=O)Cc3csc(C)n3)CC2)nn1`, the Percent Effect was 17.7%.
Then `CCC(=O)N1CCC(Cc2ccccc2-c2ccccc2)(C(N)=O)C1` (stereo not given), with 6.14%; and `COc1cc(CNC(=O)Nc2cc(C(F)(F)F)c[nH]c2=O)ccn1`, with 25.7%.
As for `CC(CCc1ccco1)NC(=O)Nc1cc(C(F)(F)F)c[nH]c1=O` (stereo not given), the Percent Effect was determined as 36.5%.
On to `CC(C)CN1CCC2(CCN(Cc3ccsc3)CC2)C1=O`, for which the Percent Effect was -18.6%.
Take `OC(CNCCn1cccn1)c1ccc2c(c1)OCCO2` (stereo not given): the Percent Effect stood at 3.64%.
With `CC(C)C(C(=O)N1CCC(N(C)c2cccnn2)CC1)n1cncn1` (stereo not given) the figure was 11.4%; with `Cc1cc(S(=O)(=O)Nc2cccc(-n3cccc3)c2)sc1C(=O)O`, 11%; with `COc1ccc(NC(=O)Cn2nc(C)c(C)cc2=O)cc1OC`, -13.1%.
With `Cn1cc(CN2CCc3nc(-c4ccccn4)nc(O)c3C2)cn1` the figure was -24.6%; with `Cc1ccccc1OCCC(=O)OC(C)C(=O)Nc1sccc1C(N)=O` (stereo not given), -38.1%; with `CC(=O)N1CCC2(CC1)COCCN2CCN(C)C`, 1.75%.
Take `CCN1CCn2c(C)cnc2C12CCN(C(=O)CC(C)C)CC2`: the Percent Effect is -0.923%.
As for `O=C(c1ccn(-c2ccccc2Cl)n1)N1CCSCC1`, the Percent Effect is 8.96%.
With `CC(Cn1cccn1)NC(=O)CCc1ccc(S(N)(=O)=O)cc1` (stereo not given) the figure was 11.3%; with `CCc1noc(C(C)N(C)CC(=O)Nc2ccc(C)cc2)n1` (stereo not given), -3.18%.
Turning to `CC(C)OCCN(C)C(C)c1cccc(S(N)(=O)=O)c1` (stereo not given), the Percent Effect was -16.4%.
Then `CC(C)c1nc(C(=O)NCCn2ccnc2)nn1-c1cccc(F)c1`, with 32.1%; and `O=C(CC1CC1)N1C[C@@H]2CCN(c3cnccn3)C[C@@H]2C1`, with -0.992%.
With `c1cncc(COCc2nnc3n2CCN(Cc2ccoc2)C3)c1` the figure was -40.3%; with `Cc1ccn(-c2ccc(C(=O)N3CCCC(C(N)=O)C3)cc2)n1` (stereo not given), 8.96%.
Turning to `CCc1cnc(N2CC3(CCN(C(=O)c4ccoc4)C3)C2)nc1`, the Percent Effect is -30.6%.
For the molecule `CC(C)c1nc2c(n1C)CCN(CC(=O)Nc1nccs1)C2`, the Percent Effect turned out to be 26%.
With `CNS(=O)(=O)CCCN1CCCC1c1noc(C2CC2)n1` (stereo not given) the figure was 4.89%.
With `COc1ccccc1CC1CCCN(CC(N)=O)C1` (stereo not given) the figure was 28.2%.
With `CCOC(=O)[C@]12CCCN(Cc3nccs3)C[C@H]1CN(C(C)=O)C2` the figure was -5.93%; with `Cc1ccc(CN2CCC3(CC2)CC(c2cccnc2)CO3)s1` (stereo not given), -7.07%; with `O=C(CCNc1ncccn1)NCCOc1ccc2c(c1)CCC2`, 35.6%.
With `CC(C)c1noc(CCC(=O)NCC2CCS(=O)(=O)C2)n1` (stereo not given), the Percent Effect was -17.1%.
With `CN1CCN(C(=O)NC2CC2)Cc2cccnc21` the figure was -32.5%; with `COc1ccc(-n2ncc(C(=O)NCC3COC(C)(C)O3)c2N)cc1` (stereo not given), 7.2%; with `Cc1nccn1CC1CCCN1S(=O)(=O)Cc1ccccc1` (stereo not given), 4.42%.
Then `COCC1CN(CC2CC2)Cc2nn(C)cc21` (stereo not given), with -5.39%.
Then `CC(=O)Nc1nc(C2CCN(CC(N)=O)CC2)cs1`, with -8.65%; and `C1CC(NCc2nc(C3CC3)no2)CN(Cc2noc(C3CC3)n2)C1` (stereo not given), with 13.3%; and `CCN(CC)C(CNS(=O)(=O)c1ccc(C(=O)NC)cc1)c1ccco1` (stereo not given), with -17.4%.
In the case of `O=C(c1nc(-c2ccc3cc[nH]c3c2)no1)N1CCCC1`, the Percent Effect is -77.4%.
With `CC(C)c1nc(CN2CCCCC2)cs1` the figure was 7.17%.
For the molecule `COc1ccccc1[C@@H]1CN(C(=O)c2csc(C)n2)C[C@H]1C(=O)O`, the Percent Effect was -9.43%.
Then `CCn1cc(NC(=O)NCC(O)COc2cccc(F)c2)cn1` (stereo not given), with 20.1%.
